Source: publication PMC5540273 (PLoS ONE, 2017)

Test system: T1, DRAK1
T1 construct: gene STK17A
Conditions: concentration: 1 μM, replicates: in singlicate; n = 1
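Further: KINOMEscan kinase panel screen.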

SMILES | %Inh
COc1cccc(C2=C(Nc3cc(Cl)c(O)c(Cl)c3)C(=O)NC2=O)c1 [SB-390767] | 2%
Cc1ccccc1Cn1ccn2c(=O)cc(N3CCOCC3)nc12 [GSK2269905] | 0%
Fc1ccc(-c2nn3cccc(F)c3c2-c2ccncc2)cc1 [GW475620] | 0%
Cc1nccc(-c2c(-c3ccc(F)cc3)ncn2CCCN2CCOCC2)n1.Cl [SB-282975] | 14%
Cc1cccc2c(-c3ccncn3)c(-c3ccc(F)cc3)nn12 [GW515532] | 0%
COc1ccc(Nc2nccc(NCCNC(=O)Nc3cc(C)ccc3C)n2)cc1 [GSK1379899] | 0%
Nc1nccc(-c2c(-c3ccc(F)cc3)ncn2C2CCN(Cc3ccccc3)CC2)n1 [SB-219980] | 10%
CS(=O)(=O)Cc1ccc(Nc2nccc(-c3c(-c4cccc(NC(=O)C5CCCCC5)c4)nn4ncccc34)n2)cc1 [GSK350559] | 0%
Cc1ccc(NC(=O)Nc2ccc(Cl)c(C(F)(F)F)c2)cc1-c1ccc(C(=O)Nc2ccncc2)cc1 [GSK1398470] | 0%
O=c1cc(N2CCOCC2)nc2n(Cc3ccccc3F)ccn12 [GSK2297428] | 0%
O=C(Nc1n[nH]c2nc(-c3ccco3)c(Br)cc12)C1CCN(Cc2ccccc2)C1.O=C(O)[C@H](O)[C@@H](O)C(=O)O (centres unmarked) [SB-742034] | 11%
CCn1c(-c2c(N)noc2C)nc2cnccc21 [SB-737856] | 0%
Cn1cnc2c(N)ncnc21 [SKF-97623] | 8%
O=C(Nc1n[nH]c2cc(-c3ccsc3)ccc12)C1CC1 [SB-732932] | 17%
